The values that follow come from PubChem BioAssay.

Records with an inconclusive call do not appear. Active and inactive are the calls of the source. Cut-off not given; nearly all actives show AC50 up to about 26 µM.

This assay in a line: growth inhibition of DIPG glioma cells, dose response, cell-based, SU-DIPG-XVII, MIPE5.0, CellTiter-Glo, qHTS (AID 1347060).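 On AC50: cells exposed to compound for 48 hours before viability readout.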 Particulars: SU-DIPG-XVII viability, CellTiter-Glo ATP luminescence.
On to `CC[C@@]1([C@@H]2O[C@@H]([C@H]3O[C@@](O)(CO)[C@H](C)C[C@@H]3C)C[C@@H]2C)CC[C@H]([C@]2(C)CC[C@]3(C[C@H](O)[C@@H](C)[C@@H]([C@@H](C)[C@@H](OC)[C@H](C)C(=O)O)O3)O2)O1`, for which the half-maximal activity concentration (AC50) is 0.0574 µM (active).
Still for that read-out and setting: as for `CC(=O)O/N=C1/C(c2c(O)[nH]c3cc(Br)ccc23)=Nc2ccccc21`, the figure is 8.33 µM (active).
The same measure, in the same setting: to `Cc1ccc(F)c(NC(=O)Nc2ccc(-c3cccc4[nH]nc(N)c34)cc2)c1` belongs 14.8 µM (active).
Regarding `Clc1ccc(COC(Cn2ccnc2)c2ccc(Cl)cc2Cl)c(Cl)c1` (configuration not stated), the AC50 was 26.3 µM (active).
Consider `Cc1ncc(-c2ccnc(Nc3ccc(S(C)(=O)=O)cc3)n2)n1C(C)C`, for which the AC50 was 5.25 µM (active).
For the molecule `CC(N[C@H]1CCCC[C@@H]1NC(=O)c1ccc(Cl)cc1)c1cccc2ccccc12` (some centres not stated), the half-maximal activity concentration (AC50) was 8.33 µM (active).
In the case of `C/C(O)=C(\C#N)C(=O)Nc1ccc(C(F)(F)F)cc1`, the molecule was called inactive.
Regarding `CNC(=O)c1c(-c2ccc(F)cc2)oc2cc(N(CCO)S(C)(=O)=O)c(C3CC3)cc12`, the result was inactive.
In the case of `CN1N=C(N)c2cn([C@@H]3O[C@H](COP(=O)(O)O)[C@@H](O)[C@H]3O)c3ncnc1c23`, the half-maximal activity concentration (AC50) is 0.417 µM (active).
On to `CNC(=O)c1cccc(-c2ccc3c(N4CCOC[C@@H]4C)nc(N4CCOC[C@@H]4C)nc3n2)c1`, for which the AC50 is 1.32 µM (active).
For the molecule `COc1ccc(-c2ccc3c(N4CCOCC4)nc(N4C[C@@H](C)O[C@@H](C)C4)nc3n2)cc1CO`, the AC50 is 3.72 µM (active).
Turning to `CCOc1cc2ncc(C#N)c(Nc3ccc(OCc4ccccn4)c(Cl)c3)c2cc1NC(=O)/C=C/CN(C)C`, the half-maximal activity concentration (AC50) is 14.8 µM (active).

As a reminder, the AC50 is the concentration giving half of the maximal activity seen.
